Among all 68,000 compounds or so, about 2,700 (4%) showed an effect of 50% or more. This is one part of a sample in which strong results are shown more often than they occur.
System: Plasmodium berghei
Experiment: Screen against P. berghei liver stage (PbLuc), transformed with Luciferase, at 2uM
Type: functional, HepG2
Details: tested at 2 uM

| Compound | INHIBITION |
| --- | --- |
| Cc1nc(-c2nnc[nH]2)sc1C(=O)N1CCCC1c1ccsc1 (stereo not given) | -26.81% |
| CCC(C)S(=O)(=O)N1CCc2nc(C3CCNCC3)ncc2C1 (stereo not given) | -0.83% |
| CNc1nc(C(=O)N2CCn3nc(C(=O)OC)cc3C2)cs1 | -0.15% |
| Cc1nc(C)n(CC2CN(Cc3ccccc3OC(C)C)CCO2)n1 (stereo not given) | -3.06% |
| Cc1ccc(CNC(=O)NC2CCCN(c3ncccn3)C2)n1C (stereo not given) | 30.83% |
| Cc1nccn1C1CCCN(C(=O)c2ccc(N(C)C)nn2)C1 (stereo not given) | 19.35% |
| CCCS(=O)(=O)N1C[C@H]2CC[C@@H](C1)N(Cc1cscn1)C2=O | 36.28% |
| CN1C(=O)C2(CCN(CC3CCC3)C2)c2ccccc21 (stereo not given) | 19.05% |
| CC(=O)N1CCN(Cc2ccncc2)CC2(CC(=O)N(C)C2)C1 (stereo not given) | 3.49% |
| CN(Cc1ccncc1)C1COC2(CCN(Cc3ccco3)CC2)C1 (stereo not given) | 45.36% |
| O=C(NCCCc1nc(=O)[nH][nH]1)Nc1cccc(F)c1 | 52.85% |
| CCN(CC)c1ccc(C(=O)N2C[C@H]3CC[C@@H](C2)N(CCOC)C3)cc1 | -34.04% |
| Cc1nc(C2CCCN(C(=O)c3cc(Cl)c4c(c3)OCO4)C2)no1 (stereo not given) | 50.05% |
| O=C([C@@H]1C[C@@H]2CCN(CCc3ccccc3)C[C@H]2O1)N1CCCC1 | 14.94% |
| OCCN(Cc1nc(-c2ccc3c(c2)OCO3)no1)Cc1cccs1 | -49.59% |
| O=C(CC1CC1)N[C@@H]1CN(Cc2ccco2)C[C@@H]2CCCO[C@@H]21 | 52.55% |
| COCCO[C@H]1CCN(c2cc(OC)ncn2)[C@H]1Cc1cccnc1 | 3% |
| CN(C)CC1CN(c2ncnc3[nH]ccc23)CCO1 (stereo not given) | -35.72% |
| COc1ccc(C[C@H]2CN(C(=O)CS(C)(=O)=O)CC[C@H]2OC)cc1 | 39.18% |
| CC(C)c1nc2c(n1C)CCN(CC(=O)Nc1ccc(Cl)cn1)C2 | 51.92% |
| CCn1c(CN(C)C(=O)c2ccc(OC)nc2)nc2ccccc21 | -33.03% |
| CS(=O)(=O)NCc1cnc2n1CCN(Cc1cccnc1)CC2 | 8.36% |
| OCc1ccc(CNc2ccccc2CN2CCC(O)CC2)o1 | 5.02% |
| Cc1cc(C(=O)N2CC[C@@]3(C[C@@H](NS(C)(=O)=O)CCO3)C2)no1 | 19.51% |
| COc1ccc(CN(C)C(=O)CN2CC(n3cc(C)cn3)C2)cc1F | -6.33% |
| Cn1ccnc1CN1CCCN(C(=O)COC2CCCC2)CC1 | 28.18% |
| O=C1CC2(CCCNC2)C(=O)N1Cc1ccc(Cl)cc1 (stereo not given) | -59.66% |

| Compound | INHIBITION |
| --- | --- |
| Cc1csc(C(=O)N2CC(S(=O)(=O)C3CCCCC3)C2)c1 | -15.37% |
| CC(Nc1ncnc2c1CCNC2)c1ccc2c(c1)CCCC2 (stereo not given) | 48.21% |
| Cc1cccc(CS(=O)(=O)c2nnc(N3CCOCC3)s2)c1 | 22.34% |
| COC(=O)c1cccc(S(=O)(=O)NC(=O)COC2CCCCC2)c1 | 19.64% |
| O=C1NCCN(CC2CC2)C12CCN(Cc1ccco1)CC2 | 61.9% |
| Cc1cccc(CNC2CCCc3c2cnn3Cc2ccccc2)c1 (stereo not given) | -2.26% |
| CSCCc1n[nH]c2c1CN(S(=O)(=O)c1cn(C)c(C)n1)CC2 | 41.07% |
| COc1ccccc1CNC(C)c1ccc(-n2ccnc2)cc1 (stereo not given) | 18.85% |
| Cc1cc(C)c(CNC(=O)NCc2ccc3c(c2)CCC3)c(=O)[nH]1 | -7.02% |
| CN(Cc1ccccc1)C1(C(=O)NCC(N)=O)Cc2ccccc2C1 | 6.39% |
| COc1ccc(CN2CCN(C3CCc4ccccc4C3)CC2)cc1O (stereo not given) | 59.48% |
| CSc1ccc(NCC(=O)NCC2CC2)cc1F | 55.66% |
| CCc1cnc(CN(C(C)=O)C2CCN(CC3(O)CCCCC3)C2)o1 (stereo not given) | 43.79% |
| Fc1cnc(N2CCn3c(CN4CCCC4)nnc3C2)nc1 | -55.08% |
| Cc1c(CNCCCOc2cccnc2)c2ccccc2n1CC(N)=O | 43.87% |
| Cc1ccc(C(=O)NCCCN(C)S(C)(=O)=O)cc1-n1cccc1 | -5.68% |
| Cc1ncc(CNC(=O)N(C)C2CCN(c3ccccc3)C2=O)s1 (stereo not given) | -16.12% |
| Cc1cccc(CN2CC3(CCN(C4CCOC4)CC3)OCC2=O)n1 (stereo not given) | 15.98% |
| Cc1ccc(N2C[C@H]3OCC[C@H]3[C@H](C(=O)NCC3CC3)C2)nn1 | -11.4% |
| NC(=O)N1CCC2(CCN(C(=O)c3cccnc3)CC2)C1 | -14.06% |
| CCOc1cccc(NC(=O)Cc2cccc(O)c2)n1 | 0.51% |
| CC/C=C(/C)C(=O)NS(=O)(=O)c1ccc(C#N)c(C(F)(F)F)c1 | 57% |
| COC(=O)C(NC(=O)COC1CCCCC1)c1ccccc1 (stereo not given) | 54.52% |
| Cc1cnn(CC2CCCCN2C(=O)c2cccnc2N(C)C)c1 (stereo not given) | 70.27% |
| c1ccc(CN2CCC3(CC2)CC(Nc2nccs2)CO3)nc1 (stereo not given) | -14.97% |
| Cc1ccc(NC(=O)CNC(C)CN2CCCCC2)c(F)c1 (stereo not given) | 64.35% |
| O=C(NCCN1CCCCC1)c1ccoc1 | 6.12% |

| Compound | INHIBITION |
| --- | --- |
| Cc1nc(-c2ccccc2)n(CC(=O)NC(C)C2CC2)n1 (stereo not given) | 32.56% |
| c1ccc(CN2CCC(CCNc3ncnc4c3CCNCC4)C2)cc1 (stereo not given) | 31.3% |
| Cc1nnc(NC(=O)CN2CCc3nn(C)c(=O)cc3C2)s1 | 23.27% |
| O=C(CN1CCN(c2ccnc3c(F)ccc(F)c23)CC1)N1CCCC1 | 3.01% |
| CCCC(=O)N1CCC(c2ncc3c(n2)CCNC3)CC1 | 5.15% |
| O=C(NC1CCCC1)C1CCN(c2cc(-n3ccnc3)ncn2)CC1 | 70.33% |
| c1ccc2oc(CCCN3CCOC(Cn4cccn4)C3)nc2c1 (stereo not given) | 14.11% |
| CCS(=O)(=O)N(C)c1ccc(C(=O)N2CCCC(C)C2)cc1 (stereo not given) | 62.77% |
| COC1CCN(S(=O)(=O)N2CCCC(c3cccc(C(=O)O)c3)C2)CC1 (stereo not given) | 57.59% |
| COc1ncccc1CNC(=O)c1cc(C)on1 | -18.38% |
| c1c(CN2CCCCC2)nc2n1CCNC2 | 60% |
| Clc1ccc(C2(CNC3=NCCN3)CCCCC2)cc1 | 35.46% |
| CN(C)C(=O)CCCS(=O)(=O)Cc1cc(Cl)c2c(c1)OCO2 | 27.5% |
| Cc1noc2ncc(C(=O)N3CCCC3c3cnn(C)c3)cc12 (stereo not given) | 26.71% |
| CCn1c(CN(C)C)nnc1C1CCN(Cc2ccncc2)CC1 | 11.74% |
| Cc1cnc(N2CCc3cc(C(=O)O)c(N(C)C)nc3CC2)nc1 | -1.81% |
| CC(C)=CCN1C[C@@H]2CC[C@H]1CN(S(=O)(=O)c1cccnc1)C2 | 54.75% |
| CC(C)c1ccc(OCCC(=O)N2CCCN(C(N)=O)CC2)cc1 | 19.71% |
| CNC(=O)[C@H]1C[C@@H]2CN(S(=O)(=O)c3ccccc3)C[C@@H]2N1C(C)=O | 5.52% |
| O=C(NCC(=O)N1CCCCC1)c1sccc1C1CC1 | 54.62% |
| Nc1nnc(Cn2nnc(-c3ccccc3F)n2)s1 | 39.58% |
| c1cc(-c2nn3c(CN4CCOCC4)nnc3s2)ccn1 | 2.88% |
| Cc1cc(NC(=O)C(C)C)n(-c2nc(C)c(C)c(=O)[nH]2)n1 | 27.11% |
| CC(C)NC(=O)N1CCCC2(CCCCN2)C1 (stereo not given) | 21.75% |
| Cc1nc(CN2CCC3(CC2)CC(=O)N(C)c2ccccc23)cs1 | 9.8% |
| CCOC(C)C(=O)NS(=O)(=O)c1cccc2cc(C)cnc12 (stereo not given) | 9.27% |
| CC(C)CNC(=O)CN1C=Nc2ccccc2S1(=O)=O | 21.89% |

| Compound | INHIBITION |
| --- | --- |
| CCCS(=O)(=O)N1CC[C@H]2O[C@@H](c3nc(C)no3)CC[C@H]21 | -71.5% |
| CC(C)CN1CCN(C(=O)c2[nH]nnc2Nc2ccccc2F)CC1 | -19.92% |
| O=S(=O)(C1CC1)N1C[C@H]2CCC[C@@]2(COc2ccccn2)C1 | -3.87% |
| Cc1noc(CCCNS(=O)(=O)N2CCCC2c2ccco2)n1 (stereo not given) | 41.52% |
| COc1ccc(C(=O)Nc2cc(CC(C)C)nn2C)cc1 | 19.35% |
| Cn1c2ncccc2c(=O)n1CC(=O)NCCC1=CCCCC1 | 54.49% |
| NC(=O)CSCCC(=O)NCC1CC1 | 37.87% |
| CC(C)OCCCN(CC(=O)N1CCNCC1)C(=O)c1ccc(F)cc1 | -20.36% |
| COCC(c1cccc(C(F)(F)F)c1)N(C)C(=O)c1ccccn1 (stereo not given) | -9.61% |
| CCN1CCC(CC(=O)NCCc2nc(C)cc(C)n2)CC1 | 3.4% |
| CCn1c(=NC(=O)CSCC(=O)Nc2nccs2)sc2ccccc21 | -35.96% |
| O=S(=O)(NCC1CCN(c2cnccn2)CC1)c1ccc(F)c(Cl)c1 | 20.8% |
| O=C(O)CSc1nnc(-c2ccn[nH]2)n1-c1ccccc1C(F)(F)F | -43.98% |
| Cc1cc(-c2ccc(C(C)N3CCCCC3)cc2)cnc1N (stereo not given) | 69.99% |
| CCc1ncncc1C(=O)NCCNC(=O)c1ccc(C)c(F)c1 | -18.39% |
| COCCN(C/C=C/c1ccccc1)Cc1ncc[nH]1 | -14% |
| Cc1ccc(C(=O)N2CCn3c(COCC4CC4)cnc3C2C)nc1 (stereo not given) | -4.95% |
| Cc1cc(=O)[nH]cc1C(=O)N1Cc2ccccc2N(C)CC1C (stereo not given) | 47.59% |
| CC1N(C)C(=O)COC12CCN(Cc1nccs1)CC2 (stereo not given) | -52.93% |
| Cc1cnn(CC2CCCCN2CC(=O)Nc2nc(C)cs2)c1 (stereo not given) | 67.69% |
| CCc1cnc(CN(C(C)=O)C2CCN(CCc3cccs3)C2)o1 (stereo not given) | -9.66% |
| OCc1csc(N2CCN(Cc3cccc(F)c3)CC2)n1 | 45.82% |
| COc1ccnc(CN2CCCC(CCc3ccc(F)cc3)C2)c1OC (stereo not given) | 58.03% |
| CN(C)c1ncccc1C(=O)N1CCCC1Cn1cccn1 (stereo not given) | 7.13% |

— ChEMBL document CHEMBL4513216, “Probing the Open Global Health Chemical Diversity Library for Multistage-Active Starting Points for Next-Generation Antimalarials” (ACS Infect Dis, 2020)
